Where “and” joins values, the source holds several entries; their conditions need not be identical. Equal values may be shown once. Inconclusive results are not listed. Unmarked numbers belong to inactive results. Calls of active or inactive are those of the source. Calls follow the shape of the full dose curve.
How the values were obtained:
[1] = biological target: Bile acid receptor (Homo sapiens) (UniProt Q96RI1); test: qHTS assay for small molecule agonists of farnesoid X receptor signaling (AID 588527); settings: HEK293T FXR-UAS-bla, beta-lactamase ratio, 16 h; activation: stronger effect = higher value;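 also: series mostly up to about 77 µM; 0% = vehicle basal and 100% = reference agonist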
Summary of the method: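 FXR-UAS-bla HEK293T cells (10% dialyzed FBS) preincubated 5-7 h at 37 C, then compounds at up to 92 uM for 16 h at 37 C. CCF4 beta-lactamase read-out after 2 h RT. Normalized to chenodeoxycholic acid (100 uM) and DMSO; Hill fit gave EC50 and efficacy.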

[2] = biological target: Peroxisome proliferator-activated receptor delta (Homo sapiens) (UniProt Q03181); test: qHTS assay for small molecule agonists of peroxisome proliferator-activated receptor delta signaling (AID 588534);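 also: 0% = DMSO basal wells and 100% = positive control agonist at 10 µM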
Summary of the method: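 Agonist-mode beta-lactamase reporter readout (CCF4 dye, 2 h at RT) after 18 h at 37 °C exposure to a titration; Hill-equation fitting gave EC50 and maximal response.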

Chain of Peroxisome proliferator-activated receptor delta (Homo sapiens) (Q03181 whole entry, looked up): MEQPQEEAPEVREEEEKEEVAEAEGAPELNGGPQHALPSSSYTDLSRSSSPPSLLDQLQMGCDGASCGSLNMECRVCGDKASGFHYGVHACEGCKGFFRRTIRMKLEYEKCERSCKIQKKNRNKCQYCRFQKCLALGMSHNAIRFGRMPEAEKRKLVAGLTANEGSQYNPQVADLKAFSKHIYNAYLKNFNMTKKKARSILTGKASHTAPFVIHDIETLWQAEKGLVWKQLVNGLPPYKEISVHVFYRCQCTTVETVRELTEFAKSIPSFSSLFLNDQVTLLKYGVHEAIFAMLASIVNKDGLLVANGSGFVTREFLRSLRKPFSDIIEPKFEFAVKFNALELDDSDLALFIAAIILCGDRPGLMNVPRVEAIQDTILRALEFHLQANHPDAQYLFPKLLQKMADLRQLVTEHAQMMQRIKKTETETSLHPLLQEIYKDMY
Chain of Bile acid receptor (Homo sapiens) (Q96RI1 whole entry, looked up): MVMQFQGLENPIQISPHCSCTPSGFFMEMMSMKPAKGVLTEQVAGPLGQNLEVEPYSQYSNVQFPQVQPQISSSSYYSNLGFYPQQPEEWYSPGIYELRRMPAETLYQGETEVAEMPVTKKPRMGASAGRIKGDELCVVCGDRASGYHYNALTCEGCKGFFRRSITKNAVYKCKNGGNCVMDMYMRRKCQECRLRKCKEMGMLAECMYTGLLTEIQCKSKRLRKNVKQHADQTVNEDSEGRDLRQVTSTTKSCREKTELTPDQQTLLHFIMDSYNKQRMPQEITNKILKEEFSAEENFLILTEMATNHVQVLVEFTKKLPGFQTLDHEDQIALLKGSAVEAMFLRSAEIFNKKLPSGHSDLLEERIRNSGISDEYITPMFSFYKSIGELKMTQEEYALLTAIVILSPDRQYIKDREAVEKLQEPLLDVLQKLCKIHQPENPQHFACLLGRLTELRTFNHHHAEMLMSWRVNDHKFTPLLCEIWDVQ

CN(CCO)CC(O)Cn1cnc2c1c(=O)n(C)c(=O)n2C (stereo not given) (tested in a mixture with another compound)
activation [1]: 1.67% | outcome [2]: inactive

c1ccc(Oc2ccccc2)cc1
activation [1]: -0.867% | outcome [2]: inactive

COc1ccc(N)c(C)c1
activation [1]: -1.77% | outcome [2]: inactive

CCNc1cc(O)ccc1C
activation [1]: 2% | outcome [2]: inactive

CCO
activation [1]: -3.44% | outcome [2]: inactive

Oc1cccc(Nc2ccccc2)c1
activation [1]: 0.64% | outcome [2]: inactive

NC(=S)NNC(N)=S
activation [1]: 0.327% and 1.24% | outcome [2]: inactive

O=[N+]([O-])c1cccc(Cl)c1Cl
activation [1]: -2.65% and -2.56% | outcome [2]: inactive

CCCCC(CC)COS(=O)(=O)O (stereo not given)
activation [1]: 1.45% | outcome [2]: inactive

COc1nc(C)nc(NC(=O)NS(=O)(=O)c2ccccc2OCCCl)n1
activation [1]: -2.13% | outcome [2]: inactive

O=C=NCCCCCCN=C=O
activation [1]: 0.566% | outcome [2]: inactive

CC(=O)Nc1ccc(N)cc1
activation [1]: 1.67% | outcome [2]: inactive

C=C(C)C(=O)OC
activation [1]: -1.27% | outcome [2]: inactive

CNc1nc(=O)n(C2CCC(O)CC2)c(=O)n1C (stereo not given)
activation [1]: 2.07% | outcome [2]: inactive

COc1cccc2sc(N)nc12
activation [1]: -1.11% | outcome [2]: inactive

CC(=O)c1cccc([N+](=O)[O-])c1
activation [1]: -1.11% | outcome [2]: inactive

Cc1ccccc1C(N)=O
activation [1]: 2.86% | outcome [2]: inactive

C[Si]1(C)O[Si](C)(C)O[Si](C)(C)O[Si](C)(C)O1
activation [1]: -3.3% | outcome [2]: inactive

CCO[Si](CCCN)(OCC)OCC
activation [1]: -1.61% and 1.5% | outcome [2]: inactive

CCCCC(CC)COC(=O)c1ccc(C(=O)OCC(CC)CCCC)cc1 (stereo not given)
activation [1]: 2.72% | outcome [2]: inactive
